# Data reported in PubChem BioAssay AID1946 (Johns Hopkins Ion Channel Center, 2009).
# Screen size: about 2,400 compounds; about 180 (7.5%) were called active. Many of the other results were omitted from the sample, so actives are more common in it than they were. Unmarked numbers belong to inactive results.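 Rule for the calls: active = readout below zero, meaning a drop past 3 SD under the dofetilide-free negative control mean; inactive = the rest.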
# Target: Potassium voltage-gated channel subfamily KQT member 2 (Rattus norvegicus) (UniProt O88943)
# Sequence (O88943 whole entry, looked up): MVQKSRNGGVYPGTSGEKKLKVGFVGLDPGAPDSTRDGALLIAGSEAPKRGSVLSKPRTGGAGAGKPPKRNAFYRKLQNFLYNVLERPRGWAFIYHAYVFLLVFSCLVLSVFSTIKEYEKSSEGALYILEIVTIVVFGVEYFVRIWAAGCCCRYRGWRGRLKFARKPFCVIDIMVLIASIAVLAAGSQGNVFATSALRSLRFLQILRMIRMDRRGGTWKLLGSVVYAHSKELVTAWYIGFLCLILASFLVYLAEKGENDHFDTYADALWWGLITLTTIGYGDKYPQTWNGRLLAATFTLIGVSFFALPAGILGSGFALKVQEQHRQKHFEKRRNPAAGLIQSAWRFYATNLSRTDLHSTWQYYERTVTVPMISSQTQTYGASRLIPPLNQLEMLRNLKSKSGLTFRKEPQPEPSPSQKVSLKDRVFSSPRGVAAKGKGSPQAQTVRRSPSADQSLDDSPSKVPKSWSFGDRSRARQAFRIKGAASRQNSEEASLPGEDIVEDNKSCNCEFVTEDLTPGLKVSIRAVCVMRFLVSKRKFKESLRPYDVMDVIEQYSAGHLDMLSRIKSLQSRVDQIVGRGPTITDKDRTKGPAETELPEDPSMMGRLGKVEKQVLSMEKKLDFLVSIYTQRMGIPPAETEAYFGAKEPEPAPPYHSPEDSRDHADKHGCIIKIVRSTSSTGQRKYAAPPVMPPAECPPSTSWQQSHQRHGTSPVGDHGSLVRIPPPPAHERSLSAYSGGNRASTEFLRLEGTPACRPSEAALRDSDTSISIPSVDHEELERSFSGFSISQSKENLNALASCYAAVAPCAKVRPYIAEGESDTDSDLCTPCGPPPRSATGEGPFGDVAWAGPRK
# Assay: KCNQ2 blockade in CHO cells – cell-based, FluxOR thallium flux, counter-screen for hERG block protector project, confirmation (AID 1946)
# Conditions: FluxOR thallium flux fluorescence, at 10 µM, active compounds read low, zero marks the 3-SD hit cutoff
row,SMILES,activity change vs negative control
1,Cc1ccc(C(=O)Nc2nc(=O)n(C)s2)cc1,15.9%
2,CCn1c(SCC(=O)NC(=O)NCc2ccco2)nc2sc(C)c(C)c2c1=O,43.3%
3,ON/C=N/C(=S)Nc1ncc(C(F)(F)F)cc1Cl,49.3%
4,Cc1ccc(N=Cc2cc(Cl)cc(Cl)c2O)nc1,53.9%
5,Nc1nonc1-n1nnc(C(=O)N/N=C/c2cccc(Cl)c2Cl)c1CN1CCCC1,5.3%
6,CCOC(=O)c1c(O)c2ccccc2n(C)c1=O,17.5%
7,COc1ccc(-n2ncc3c2CC(C)(C)CC3NC(=O)c2cn[nH]c2)cc1 (stereo unspecified),0.2%
8,CCc1cc2c(=O)n(CCC(C)C)c(=S)[nH]c2s1,83.4%
9,COc1cccc2cc(-c3nc4ccccc4[nH]3)c(=O)oc12,-9.4% (active)
10,O=C1C=C(Nc2cccc3cccnc23)c2ccccc2C1=O,14.9%
11,CC(C)(C)c1ccc(C(=O)NC(=S)N2CCCCCC2)cc1,40.6%
12,CN(C)c1oc(-c2ccccc2[N+](=O)[O-])nc1C#N,16.4%
13,CCOC(=O)c1c(NS(=O)(=O)Cc2ccccc2)sc2c1CCCC2,62%
14,COc1ccc(C(=O)NC(=S)N2CCC(C)CC2)cc1Br,74.7%
15,Cc1ccc(C(=O)NC(=S)N(C)Cc2ccccc2)cc1,28.6%
16,Cc1nn(C(=O)CNC(=O)c2ccccc2)c(C)c1C,46.6%
17,COc1ccc(C(=O)CC(=O)C(=O)Nc2ccccc2C(F)(F)F)cc1,36.8%
18,O=C(c1ccc(C(F)(F)F)cc1)C1CCCN(C(=O)CCc2ccncc2)C1 (stereo unspecified),4.7%
19,O=C(CN1CCCCCC1)Nc1ccc(Oc2ccccc2)cc1,3.4%
20,O=c1c2ccc(Cl)cc2nc(-c2cccc(C(F)(F)F)c2)n1O,141%
21,COc1ccc(/C=C2\SC(c3ccc(C)cc3)=NC2=O)cc1OC,-3.2% (active)
22,CS(=O)(=O)N(Cc1ccccc1)c1ccc(C(=O)Nc2ccc(C(N)=O)cc2)cc1,4.2%
23,Cn1c(O)c(N=Nc2nc(-c3ccccc3)cs2)c2ccccc21,90.8%
24,O=C1NC(=O)/C(=C/c2cc3c(cc2Br)OCO3)S1,-0.8% (active)
25,O=C(NC(=S)N1CCCc2ccccc21)c1ccccc1,21.6%
26,Cc1nc(-c2ccccc2)cn(O)c1=O,20.4%

row,SMILES,activity change vs negative control
1,Cc1ccc(/C(O)=C2\C(=O)C(=O)N(Cc3cccnc3)C2c2ccccc2[N+](=O)[O-])cc1 (stereo unspecified),-1.5% (active)
2,O=C(COc1ccc(Cl)cc1Cl)NC(=S)N1CCCc2ccccc21,0.8%
3,CC(CCc1ccccc1)NC(=S)NC(=O)c1ccco1 (stereo unspecified),43%
4,Cc1ccccc1C(=O)c1cn[nH]c1-c1ccccc1O,-4.7% (active)
5,Cc1cccc(C(=O)NC(=S)N2CCc3ccccc3C2)c1,50.3%
6,CC(C)OC(=O)c1c(NS(=O)(=O)c2ccccc2)sc2c1CCCC2,31%
7,N#Cc1ccc(-c2ccc(OCC(=O)Nc3cccnc3)cc2)cc1,13.9%
8,O=S(=O)(c1ccc(F)cc1)N1CCN(c2ccc(F)cc2)CC1,0.8%
9,O=C(COc1ccc(Cl)cc1Cl)Nc1cccnc1,11%
10,COc1ccc(-c2cc(=O)oc3cc(OCC(C)=O)ccc23)cc1,-6.4% (active)
11,S=c1nc[nH]c2c1sc1nc(N3CCOCC3)c3c(c12)CCCC3,74.9%
12,O=c1c2c3c(sc2[nH]c(=S)n1Cc1ccco1)CCC3,56.4%
13,Cc1ccc(C(=O)NC(=S)N(C)C2CCCCC2)cc1Br,17.4%
14,O=C(COc1ccc(C(=O)c2ccccc2)cc1)Nc1cccnc1,-20.5% (active)
15,Cc1cccc2nc(-c3cccnc3)c(NCCC(C)C)n12,-23.5% (active)
16,Cc1cc(C)c(C(=O)c2ccc(C(=O)N3CCCCC3)cc2)c(C)c1,32.9%
17,COc1ccc(-n2c(SCC#N)nnc2-c2cccnc2)cc1,-1.2% (active)
18,COC(=O)c1ccc(CSc2ncnc3sc(C)c(C)c23)o1,23%
19,O=C(NC(=S)N(CCCCO)C1CCCCC1)c1sc2ccccc2c1Cl,53.8%
20,COC(=O)CNc1nc(Cl)nc(Nc2ccc(C)cc2)n1,-0.4% (active)
21,S=c1[nH]c2cc(Cl)ccc2s1,121%
22,COc1ccc(/C=C2\SC(=N)N(c3nccs3)C2=O)cc1OC,6.8%
23,COCCn1c(=S)[nH]c2sc3c(c2c1=O)CCC(C)C3 (stereo unspecified),81%
24,COc1ccc(/C=C/C(=O)Nc2ccccc2C(=O)O)cc1,27.2%
25,O=C(NC(=S)NCCC1=CCCCC1)c1ccc(Br)o1,26.5%
